Reference: PubChem BioAssay AID624297 (National Center for Advancing Translational Sciences (NCATS), 2012)
“And” between values parts separate entries of the source, which are not always exact repeats. Equal entries are not always repeated. Out of some 340,000 compounds screened, about 6,200 (1.8%) were called active. Inconclusive results (about 10%) are left out. This is one part of a sample in which actives are shown more often than they occur. Calls follow the shape of the dose curve; as a rule, active = well fitted activation curve with a large enough effect; inconclusive = small, poorly fitted or top-dose-only effect; inactive = no such curve, though single readings can be large or run the other way.

Assay: A quantitative high throughput screen for small molecules that induce DNA re-replication in SW480 colon adenocarcinoma cells. Also: nearly all actives have a fitted effect of over 55% in size. As to re-replication activation: % of control where 0% means no effect.
Details: Hoechst DNA content imaging, 48 h; series mostly up to 46.1 µM
In short: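 Cells (250 per well) received 23 nL compound or DMSO by pin tool and were kept 48 hr at 37 C, 5% CO2. Nuclei were then stained with Hoechst for 40 min and scanned for DNA content.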
Potency is read from the fitted curve at half-maximal effect.

Potency, inactive:
COc1ccccc1N(CC(=O)Nc1ccc(C)cc1Cl)S(=O)(=O)c1cccs1
CC(=O)NC(=O)c1ccccc1O
C=CC[C@H](CC(=O)NCCO)C(=O)N[C@@H](COC(=O)[C@@H](CC=C)Cc1ccc(F)cc1)Cc1c[nH]c2ccccc12
O=[N+]([O-])c1cc2ccccc2nc1-c1ccccc1
COC(=O)C1=C(C)N(C)C(=S)NC1c1ccccc1 (centres undefined)
CCOC(=O)c1c(C)c(C(=O)NCCc2ccc(S(N)(=O)=O)cc2)c(C)n1CC
CCCN1C2CCCC1CC(NC(=O)NC13CC4CC(CC(C4)C1)C3)C2 (centres undefined)
Cn1c(CC(=O)NNC(=O)c2ccccc2F)nc2ccccc21
CN(CC(=O)NCCc1ccc(S(N)(=O)=O)cc1)CC(=O)Nc1ccc(Cl)cc1
COc1ccc(S(=O)(=O)N2CCC(C(=O)NCc3ccco3)CC2)cc1C
CCOc1ccccc1NC(=O)CCc1ccc(C)o1
COc1ccc(C(=O)NCC(=O)N/N=C/c2cccnc2)cc1
CC(NC(=O)c1ccccc1)C(=O)OCC(=O)Nc1cccc(S(=O)(=O)N2CCCC2)c1 (centres undefined)
COc1ccc(CCNC(=O)C(Sc2ccccn2)c2ccccc2)cc1OC (centres undefined)
O=C(Cc1cccc2ccccc12)NCCC1=CCCCC1
CCOC(=O)N1CCN(S(=O)(=O)c2ccc(OC)cc2)CC1
Fc1ccccc1CCNc1nnnn1-c1ccccc1
COc1ccc(CNC(=O)CN2C(=O)c3ccccc3S2(=O)=O)cc1
Cc1ccc(Cn2c(C)c3cnn(CC(=O)NCCN4CCOCC4)c(=O)c3c2C)cc1
O=S(=O)(NCc1ccc(Cl)cc1Cl)c1cccs1
OCCN1CCN(CCO)C1=S
Cc1ccc(S(=O)(=O)N2CCCCC2)cc1NC(=O)CCNC(=O)c1ccccc1
CN(Cc1ccc(CNC[C@H]2O[C@@H](n3cnc4c(N)ncnc43)[C@H](O)[C@@H]2O)o1)S(C)(=O)=O
Cn1nc(-c2ccccc2)c(CO)c1Sc1ccccc1
O=C(NCCN1CCOCC1)c1cc(-c2cccs2)nc2ccccc12
Nn1c(SCC(=O)NC2CCCc3ccccc32)nnc1C1CC1 (centres undefined)
NS(=O)(=O)c1ccc(NC(=O)COC(=O)c2ccco2)cc1
Cc1c(CC(=O)NCCCCCC(=O)O)c(=O)oc2cc3occ(-c4ccccc4)c3cc12
COc1ccc(C2NCCCC2c2ccccc2)cc1 (centres undefined)
COc1ccc(-c2ccc(Nc3ccc(S(=O)(=O)N4CCCC4)cc3)nn2)cc1OC
COc1cc(/C=C(\C#N)c2nc3ccccc3[nH]2)ccc1O
COc1ccc(-c2cn(-c3ccc(OC)cc3)c(=S)[nH]2)cc1
Cc1cc(N2CCN(c3ccccc3)CC2)nc(N2CCOCC2)n1
O=C(O)c1ccc(S(=O)(=O)c2ccccc2)s1
Cc1ccc(C(=O)CNc2ccc(F)cc2)cc1
O=C(NC1CCCC1)C(=O)c1c[nH]c2ccccc12
O=C(CCc1nc2ccccc2c(=O)[nH]1)OCC(=O)c1cccc(Cl)c1
CCN(C(=O)CSc1cccc[n+]1[O-])c1ccccc1
Cn1nnnc1SCC(=O)Nc1cccc(S(=O)(=O)N2CCCCC2)c1
COc1cccc(C2CC(c3cccs3)=NN2C(=O)CSC2=NCCS2)c1OC (centres undefined)
Cc1ccc(NC(=O)c2cc3ccccc3o2)cc1
Cc1csc(NC(=O)c2ccc(C)s2)n1
NC(=O)C1(Nc2ccc([N+](=O)[O-])cc2)CCCC1
O=C1N[C@@H](c2ccccc2)COC(=O)[C@H](Cc2ccc(F)cc2)C/C=C\C[C@@H]1CC(=O)N(CCO)Cc1ccccc1
COC(=O)C1CC2=C(CC(C)(C)CC2=O)N(c2ccccc2)C1=O (centres undefined)
O=C(CN1C(=O)c2ccc([N+](=O)[O-])cc2C1=O)Nc1nnc(C2CC2)s1
O=C(COC(=O)c1ccc(F)cc1)Nc1ccc2c(c1)OCO2
Cc1cccc(C)c1NC(=O)C(c1ccccc1)N1CC(=O)Nc2ccccc21 (centres undefined)
CCOC(=O)[C@H]1[C@H]2COc3cc(OC)ccc3[C@@H]2N2C(=O)CN(Cc3ccc(Cl)cc3)C(=O)[C@@]12C

Potency, active:
CCOC(=O)CSC1=C(C#N)C(c2sccc2C)CC(=O)N1 (centres undefined) 5.01 µM
CC1C(C)N(C(=O)CCl)c2ccccc2N1C(=O)CCl (centres undefined) 5.17 µM
O=C(CSc1cccc[n+]1[O-])c1ccc(-c2ccccc2)cc1 2.82 µM
CC1(C)Cc2c(C#N)c(SCc3nc4ccccc4[nH]3)nc(N3CCOCC3)c2CO1 12.6 µM
Cc1cc(C)nc(S/C=C/C(=O)c2ccccc2)n1 4.61 µM
Cc1coc2c(O)cc3c(c12)OC1(N2CCCCC2)C(=O)NCCCC31 (centres undefined) 20.6 µM and 7.08 µM
CN(C)c1nc(Nc2ccc(Cl)c(Cl)c2)nc(N(C)C)n1 23.1 µM
c1ccc2cc3c(NCCN4CCOCC4)ccnc3cc2c1 10.3 µM
Cc1cccn2c(=O)c3cc(C#N)c(=NC(=O)c4cccnc4)n(CC4CCCO4)c3nc12 (centres undefined) 18.4 µM
CCCCCOc1ccc(CSC2=NCCN2)cc1[N+](=O)[O-] 5.8 µM
N#Cc1c(-c2ccc(F)cc2)cc(C2CC2)nc1SCC(=O)c1cccs1 11.6 µM
CCN(CC)CCCC(C)n1c2nc(=O)[nH]c(=O)c-2nc2cc(Cl)ccc21 (centres undefined) 11.6 µM
CN(C)S(=O)(=O)c1cccc(-c2nn(-c3ccccc3)cc2/C=C2\SC(=S)N(CC(=O)O)C2=O)c1 16.4 µM
Cc1cc(Nc2cc(N3CCN(C)CC3)nc(Sc3ccc(NC(=O)C4CC4)cc3)n2)n[nH]1 0.259 µM

re-replication activation, inactive:
CC(=O)CSc1nc(CCc2ccccc2)c(C#N)c(=O)[nH]1 4.33% [at 1.84 µM]
